# High-throughput results (PubChem BioAssay)
# Only some compounds are listed: those with a hit (about 6.7% of all), similar ones and a draw of the others.
# Pf Dd2 growth: P. falciparum Dd2 growth inhibitors, primary screen, SYBR Green fluorescence, single dose replicates | 94,000 compounds, 2.3% hits | 72 h; stronger effect = lower value | activity change, % at 10 µM; in the data active = activity change below about -80%; inconclusive = no clear call, values can overlap the other calls
# C diff growth: C. difficile growth inhibitors, primary screen, HTS. 86,000 compounds, 0.25% hits. growth activity, negative = inhibition, % at 16 µg/mL (by protocol). Clostridium difficile clinical isolate growth, OD600, 24 h; stronger effect = lower value;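 active = mean growth activity at or below -80% and every replicate also at or below -80%; inconclusive = mean at or below -80% but some replicate above -80%; inactive = mean growth activity above -80%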;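 note: 0% = DMSO wells and -100% = levofloxacin 16 µg/mL wells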
# T cruzi growth-1: T. cruzi intracellular proliferation inhibitors, primary screen, cell-based, beta-gal Tulahuen parasites, NIH3T3 host, luminescence; inhibition, % at 8.34 µM; T. cruzi beta-gal in NIH3T3, GalScreen luminescence, 90 h; 77,000 compounds, 5.9% hits;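 active = mean inhibition above about 93%, with at least 55% of replicates each passing it, limit read from the data, passing the limit was not always enough; inconclusive = only one of those two conditions holds; inactive = neither condition holds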
# T cruzi growth-2: T. cruzi intracellular proliferation inhibitors, confirmation, cell-based, NIH3T3 host, beta-gal parasite, luminescence, cherry-pick | 5,600 compounds, 72% hits | T. cruzi beta-gal in NIH3T3, GalScreen luminescence, 90 h | shares compounds with T cruzi growth-1 | inhibition, % at 8.35 µM;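 active = mean replicate inhibition above about 95% and at least 55% of replicates individually reaching it, limit read from the data; inconclusive = only one of the two criteria is met; inactive = neither criterion is met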
# T cruzi growth-3: inhibitors of intracellular T. cruzi replication, confirmation, NIH3T3 host cells, beta-gal parasites, cherry-pick, set 2. AID 651740, 2012. shares compounds with T cruzi growth-1. T. cruzi beta-gal in NIH3T3, GalScreen luminescence, 90 h. inhibition, % at 2.09 µM. 5,600 compounds, 21% hits;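 active = mean inhibition above about 95%, with at least 55% of replicates also reaching it, limit read from the data; inconclusive = meets just one of the two conditions; inactive = meets neither condition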;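 note: plate controls were neutral control median for no effect and positive control median for full effect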
# NIH3T3 tox: cytotoxicity in mouse NIH/3T3 fibroblasts, confirmation, cytotoxicity control for T. cruzi proliferation inhibitor project, cell-based, cherry-pick, single point. shares compounds with T cruzi growth-1. NIH/3T3 viability, CellTiter-Glo ATP luminescence, 90 h. cytotoxicity (signal decrease), % at 8.35 µM. 5,600 compounds, 14% hits. AID 651742, 2012;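 active = mean signal decrease across replicates above about 35% based on untreated-well scatter, with enough replicates individually passing, limit read from the data; inconclusive = no rule stated though some were filed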;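 note: 0% = median of neutral control wells and 100% = median of positive control wells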
# NIH3T3 tox 2: NIH/3T3 fibroblast cytotoxicity, confirmation, cytotoxicity control, cell-based, cherry-pick, single point, set 2; NIH/3T3 viability, CellTiter-Glo ATP luminescence, 90 h; inhibition, % at 24.9 µM; 5,600 compounds, 56% hits; AID 651744, 2012; shares compounds with T cruzi growth-1;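 active = mean loss of cell viability signal at or above a set limit, and enough replicates individually reaching it; inconclusive = meets only the mean limit or only the replicate share; inactive = meets neither condition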;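 note: 0% = median of neutral control wells and 100% = median of positive control wells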
# Numbers without * were called inactive; ? = inconclusive; . = no result given.
SMILES,Pf Dd2 growth,C diff growth,T cruzi growth-1,T cruzi growth-2,T cruzi growth-3,NIH3T3 tox,NIH3T3 tox 2
COc1ccc(NC(=O)N[C@@H]2CC[C@@H](CCNS(=O)(=O)c3cccc(Cl)c3)O[C@@H]2CO)cc1,-31,-3,.,.,.,.,.
C[C@H](CO)N1C[C@H](C)[C@@H](CN(C)S(=O)(=O)c2cccc(F)c2)Oc2ncc(C#CC3CCCCC3)cc2C1=O,-31,7,.,.,.,.,.
COc1ccc(S(=O)(=O)Nc2ccc3c(c2)CC(=O)N([C@@H](C)CO)C[C@H](C)[C@H](CN(C)Cc2ccccc2)O3)cc1,-28,-1,99*,99*,27,15,19
CN1c2ccc(Br)cc2[C@H]2[C@H](CCN2C(=O)Nc2cc(F)ccc2F)[C@H]1CO,-5,56,?,105*,40,11,44*
C[C@H]1CN([C@@H](C)CO)C(=O)c2cccc(NC(=O)c3ccc(-c4nccs4)cc3)c2O[C@H]1CN(C)Cc1ccc(C(F)(F)F)cc1,-42,.,81,.,.,.,.
COCC(=O)N1CC2(C1)CN(C(=O)CN1CCOCC1)[C@H](CO)c1c2c2ccc(OC)cc2n1C,-73,0,.,.,.,.,.
O=C(C1CCC1)N1CC[C@@H]2[C@H](CO)Nc3ccc(-c4cccc(F)c4)cc3[C@@H]21,18,29,?,106*,91,1,70*
O=C(C1CC1)N1CCCCN2[C@@H](CO)[C@H](c3ccc(C#CC4CC4)cc3)[C@@H]2C1,24,-3,103*,84,43,24,52*
N#C[C@H]1[C@@H](c2ccc(-c3ccncc3)cc2)[C@@H](CO)N1C(=O)Cc1ccccc1,-25,7,?,104*,8,29,44*
CNC[C@H]1Oc2cc(C#Cc3cccc(OC)c3)ccc2S(=O)(=O)N([C@@H](C)CO)C[C@@H]1C,-46,5,70,.,.,.,.
CS(=O)(=O)Nc1ccc2c(c1)[C@@H]1C[C@@H](CC(=O)NCc3ccccn3)O[C@H](CO)[C@@H]1O2,20,5,8,.,.,.,.
CC(C)CC#Cc1ccc2c(c1)O[C@H](CN(C)Cc1ccc3c(c1)OCO3)[C@H](C)CN([C@@H](C)CO)S2(=O)=O,-55,22,96*,?,107*,-7,106*
COc1ccccc1NC(=O)N(C)C[C@H]1OCc2ccccc2-c2ccccc2C(=O)N([C@H](C)CO)C[C@H]1C,23,-1,55,.,.,.,.
C[C@@H]1CN([C@@H](C)CO)C(=O)c2cc(NC(=O)NC3CCCCC3)ccc2O[C@@H](C)CCCCO[C@H]1CN(C)C(=O)Nc1cccc2ccccc12,-52,-3,53,.,.,.,.
C/C=C/c1cnc2c(c1)C(=O)N([C@H](C)CO)C[C@@H](C)[C@H](CN(C)S(=O)(=O)c1cn(C)cn1)O2,31,-2,.,.,.,.,.
OC[C@@H]1CC[C@@H]2O[C@H](CCc3ccc(-c4ccccc4)cc3)[C@H](n3cc(-c4ccccc4)nn3)C[C@@H]2O1,?,8,.,.,.,.,.
COc1ccc(S(=O)(=O)N(C)C[C@@H]2OCCCC[C@H](C)Oc3ccc(NC(=O)Nc4ccc(F)cc4)cc3C(=O)N([C@H](C)CO)C[C@@H]2C)cc1,-30,5,115*,102*,57,-5,-7
COc1ccccc1C#Cc1ccc([C@H]2[C@@H](CO)N3CCCCN(C(=O)C4CCC4)C[C@H]23)cc1,-40,-1,92,.,.,.,.
C[C@@H]1CCCCO[C@H](CN(C)C(=O)NC2CCCCC2)[C@@H](C)CN([C@@H](C)CO)C(=O)c2cc(NS(=O)(=O)c3ccccc3)ccc2O1,-51,-9,94,.,.,.,.
